Screening data as filed in PubChem BioAssay.
Compounds with a hit are over-represented: about 2.4% of the library has one in this group of screens.
TLR4 MyD88 comp – inhibitors of human TLR4-MyD88 binding. O00206+Q99836. HeLa CL3-4 TLR4/MyD88 BLA complementation, FRET ratio. inhibition, % at 8.4 µM. actives 0.18% (n = 200,000); in the data active = inhibition above about 25%
HSF1 inh – HSF1 inhibition. actives 0.77% (n = 300,000). activity change, negative = inhibition, % at 7.5 µM (by protocol). NIH3T3-HGL HSE-luciferase, MG132-induced, luminescence 8 h; hits give low values;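 active = more than half of replicate wells show activity change below -50%, luminescence cut by over half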;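 also: luciferase reports HSF-1 transcriptional activity via heat shock element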
NOD2-RIPK2 inh – inhibitors of human NOD2-RIPK2 interaction | CHO BLA complementation NOD2-RIPK2, CCF4 ratio | actives 0.38% (n = 360,000) | inhibition, % at 4.98 µM | O43353; in the data active = inhibition above about 21%
HSF-1 act – increases HSF-1 driven luciferase reporter signal; actives 1.7% (n = 300,000); NIH3T3-HGL HSF-1 luciferase reporter, MG132, 8 h; 100% = twice DMSO control signal; activation, % at 9 µM;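 active = mean replicate activation of at least 50% with a set share of replicates each reaching 50%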
TLR9-MyD88 inh – TLR9-MyD88 interaction inhibition | actives 0.21% (n = 340,000) | Q9NR96+Q99836 | CHO BLA complementation TLR9-MyD88, CCF4 FRET ratio | inhibition, % at 4.98 µM | AID 504734;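 active = inhibition above the mean over all tested compounds plus 3 SD, cut at about 21% in these data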
Target sequence (Q99836 whole entry, looked up): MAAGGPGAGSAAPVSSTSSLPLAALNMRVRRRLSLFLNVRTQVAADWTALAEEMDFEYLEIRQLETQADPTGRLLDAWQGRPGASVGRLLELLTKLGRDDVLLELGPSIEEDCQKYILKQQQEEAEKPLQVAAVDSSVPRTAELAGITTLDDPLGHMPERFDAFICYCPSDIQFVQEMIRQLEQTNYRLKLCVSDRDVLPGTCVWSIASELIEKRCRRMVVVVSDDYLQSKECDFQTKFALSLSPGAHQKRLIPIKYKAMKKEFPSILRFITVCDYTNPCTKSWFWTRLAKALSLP
Target sequence (Q9NR96 whole entry, looked up): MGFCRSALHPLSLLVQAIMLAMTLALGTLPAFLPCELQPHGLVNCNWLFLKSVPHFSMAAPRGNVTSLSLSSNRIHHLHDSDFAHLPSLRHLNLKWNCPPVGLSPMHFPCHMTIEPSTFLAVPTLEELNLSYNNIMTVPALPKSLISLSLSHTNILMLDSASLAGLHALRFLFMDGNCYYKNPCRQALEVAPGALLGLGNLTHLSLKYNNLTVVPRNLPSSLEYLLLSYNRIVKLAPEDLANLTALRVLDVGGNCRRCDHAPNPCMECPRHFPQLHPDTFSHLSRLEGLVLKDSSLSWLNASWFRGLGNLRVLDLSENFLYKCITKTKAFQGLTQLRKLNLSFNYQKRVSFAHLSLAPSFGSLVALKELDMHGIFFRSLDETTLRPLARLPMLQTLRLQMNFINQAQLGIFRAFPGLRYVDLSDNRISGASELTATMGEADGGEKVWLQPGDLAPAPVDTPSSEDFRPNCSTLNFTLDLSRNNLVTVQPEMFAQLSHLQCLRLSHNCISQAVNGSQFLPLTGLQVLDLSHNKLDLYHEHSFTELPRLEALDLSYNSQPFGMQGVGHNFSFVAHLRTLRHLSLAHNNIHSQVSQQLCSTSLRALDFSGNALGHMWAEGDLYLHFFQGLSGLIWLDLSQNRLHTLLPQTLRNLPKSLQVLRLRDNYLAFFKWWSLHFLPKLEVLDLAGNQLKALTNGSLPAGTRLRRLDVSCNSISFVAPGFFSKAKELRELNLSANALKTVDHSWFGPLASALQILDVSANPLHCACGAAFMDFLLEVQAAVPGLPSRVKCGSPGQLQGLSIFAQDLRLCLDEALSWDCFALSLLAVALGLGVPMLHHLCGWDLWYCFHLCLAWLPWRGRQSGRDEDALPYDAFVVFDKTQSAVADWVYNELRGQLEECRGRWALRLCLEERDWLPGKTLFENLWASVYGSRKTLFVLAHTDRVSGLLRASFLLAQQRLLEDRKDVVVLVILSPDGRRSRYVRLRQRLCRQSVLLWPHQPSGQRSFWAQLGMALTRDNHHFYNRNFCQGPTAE
A number is an active result; – = inactive; · = not tested or not shown.

SMILES	TLR4 MyD88 comp	HSF1 inh	NOD2-RIPK2 inh	HSF-1 act	TLR9-MyD88 inh
O=C1NC(=S)NC(=O)C1=Cc1cccn1-c1ccc(O)cc1	–	–	–	154	–
CN1C(=O)/C(=C/c2cccn2-c2ccc3ccccc3c2)C(=O)NC1=S	–	–	–	–	–
CN1CC(C(=O)c2ccc(F)cc2)C(c2c(F)cccc2Cl)C1 (configuration not stated)	–	–	–	82	–
COCCNC(=O)CN1C(=O)CN=C(c2ccccc2)c2ccccc21	·	–	–	–	–
CN1C(=O)C(=Cc2c(OCc3cnc(Cl)s3)ccc3ccccc23)C(=O)N(C)C1=O	–	–	–	61	–
O=[N+]([O-])c1ccc(N2CCCC2)c2ccncc12	–	-60	–	–	–
COC(=O)C1=C(c2c(C)noc2C)C[C@@H]2CC[C@H]1N2C(=O)NCc1ccc(F)cc1	·	·	–	·	–
N#CCCn1cc(C(=O)Nc2ccc(F)cc2)c(-c2ccc([N+](=O)[O-])cc2)n1	–	–	–	–	–
C[C@@H]1CN([C@@H](C)CO)C(=O)CCCn2nncc2CO[C@@H]1CN(C)C(=O)Oc1cccc2ccccc12	·	·	–	·	–
CCOP(=O)(OCC)C(c1ccccc1)N(C)C=O (configuration not stated)	–	–	58	–	–
CCn1c(O)c(C=Nc2ccc(N3CCOCC3)c(Br)c2)c(=O)n(CC)c1=S	–	-67	–	–	–
CCOP(=O)(C(NC(=O)c1ccccc1Cl)=C(Cl)Cl)c1ccccc1 (configuration not stated)	–	–	–	90	–
N#CCCn1cc(C(=O)Nc2ccc([N+](=O)[O-])cc2)c(-c2ccccc2)n1	·	-71	–	–	–
COC(=O)C1=COC(C)C2CN3CCc4c([nH]c5cc(OC)ccc45)C3CC12 (configuration not stated)	·	·	–	·	·
CCOC(=O)[C@]12Cc3c(cc(OC)c(OC)c3OC)[C@H]1N(C(C)C)C(=O)c1ccccc12	·	·	–	·	·
Cc1cccn2c(=O)c3c(nc12)N1CCC(Cc2ccccc2)CC1C1(C3)C(=O)N(C)C(=O)N(C)C1=O (configuration not stated)	–	–	–	56	–
C[N+]1(CC2COC(c3ccco3)O2)CCCCC1 (configuration not stated)	–	-66	–	–	–
CCOC(=O)[C@@H]1[C@H]2COc3ccc(Br)cc3[C@@H]2N2C(=O)N(c3cccc(C)c3)C(=O)[C@]12C	·	–	–	–	–
C=CCN1CC[C@]23c4c5ccc(O)c4O[C@H]2C(=O)CC[C@@]3(O)[C@H]1C5	–	–	–	–	–
CCCCn1c(NC(=O)c2ccco2)c(C(=O)OCC)c2nc3ccccc3nc21	–	–	–	71	–
Cc1ccsc1C(=O)C1CCCN(Cc2c(C)nn(C(C)C)c2C)C1 (configuration not stated)	–	–	–	–	–
O=C(Cc1ccccc1)Oc1ccc(N2C(=O)CCC2=O)cc1	–	–	–	–	–
Cc1ccc(-n2nc(C)c3c2NC(=O)CSC3c2ccc3c(c2)OCO3)cc1 (configuration not stated)	–	-63	–	–	–
CCOC(=O)c1ccc(N=C(C)c2c(O)[nH]c(=O)[nH]c2=O)cc1	·	-63	–	–	–
CCn1c(O)c(/C=N/N2CCOCC2)c(=O)n(CC)c1=S	–	–	–	–	–
SMILES	TLR4 MyD88 comp	HSF1 inh	NOD2-RIPK2 inh	HSF-1 act	TLR9-MyD88 inh
COc1ccc(SCC2CN(C)CCC2c2ccc(F)cc2)cc1 (configuration not stated)	·	–	–	67	–
COc1cc(C(c2c(C)[nH]n(-c3ccccc3)c2=O)c2c(C)[nH]n(-c3ccccc3)c2=O)cc(OC)c1OC	–	–	–	55	–
C[C@@H]1CN([C@H](C)CO)C(=O)CCCn2cc(nn2)CO[C@H]1CN(C)C(=O)Oc1ccc2ccccc2c1	·	·	–	·	–
CN1CCN(c2ccc([N+](=O)[O-])c3cccnc23)CC1	–	-57	–	–	–
NC(Cc1ccccc1)c1nc2ccccc2[nH]1 (configuration not stated)	·	–	–	–	–
O=C1NCN(c2ccccc2)C12CCN(C(c1cccs1)c1nnnn1Cc1ccccc1)CC2 (configuration not stated)	·	·	–	·	·
Brc1ccc2c(c1)CN(CC1CCCCC1)Cc1cnnn1-2	·	·	–	·	·
Nc1ncnc2c1ccn2[C@@H]1O[C@H](CO)[C@@H](O)[C@H]1O	·	-79	–	–	–
C=CCN1CCc2cccc3c2[C@H]1Cc1ccc(O)c(O)c1-3	·	–	–	95	–
NC(Cc1nc2ccccc2[nH]1)c1ccc(Cl)cc1 (configuration not stated)	·	–	–	88	–
O=[N+]([O-])c1ccc(NC2CCCC2)c2ccncc12	·	–	–	–	–
CC(C)(C)C(=O)Nc1ccc(S(=O)(=O)N2CC3CC(C2)c2cccc(=O)n2C3)cc1 (configuration not stated)	·	–	–	–	–
COC1C(C)OC(OC2CC(C)(O)Cc3cc4c(c(O)c32)C(=O)c2c(O)cc3c(c2C4=O)OC2OC3(C)C(O)C(N(C)C)C2O)C(OC)C1(C)OC (configuration not stated)	·	71	–	71	–
O=C1CC(N2CC=C(c3ccc(F)cc3)CC2)C(=O)N1c1ccc(F)cc1 (configuration not stated)	–	-71	–	–	–
CCOP(=O)(OCC)C(NC(=O)c1ccccc1Cl)=C(Cl)Cl	–	–	–	–	–
CC(C)(C)C(=O)N1Cc2cc(N3CCOCC3)ccc2-n2nncc2C1	·	·	–	·	·
Cc1noc(C)c1COc1ccc(C(=O)NCC2(N(C)C)CCCCC2)cc1	·	·	–	·	–
COC(=O)C(O)(c1c(C)[nH]n(-c2ccccc2)c1=O)C(F)(F)F (configuration not stated)	–	–	–	–	–
CC(C)C1CN1CC(O)Cn1ccnc1[N+](=O)[O-] (configuration not stated)	·	·	–	·	·
S=C1CN=C(c2ccccc2)c2cc(Cl)ccc2N1	–	–	–	65	–
Cc1cccn2c(=O)c3c(nc12)N1CCCCC1C1(C3)C(=O)N(C)C(=O)N(C)C1=O (configuration not stated)	·	–	–	–	·
NC(=S)c1cn(C2OC(CO)C(O)C2O)c2ncnc(N)c12 (configuration not stated)	·	-67	–	–	–
COc1ccc(N2C(=O)NC(=O)/C(=C/c3ccc([N+](=O)[O-])s3)C2=O)cc1	·	–	–	64	·
COc1ccc(C2=NCC(=S)Nc3ccc(Cl)cc32)cc1OC	·	–	–	–	–
COc1cccc(C(c2nnnn2-c2c(C)cccc2C)N2CCC(n3c(=O)[nH]c4ccccc43)CC2)c1OC (configuration not stated)	·	·	–	·	·
O=C(Cc1ccccc1)Oc1ccccc1N1C(=O)CCC1=O	–	-62	–	–	–
COc1ccccc1N1CCN(Cc2cccc(OC)c2O)CC1	–	–	–	88	–
